Our source for the growth values is PubChem BioAssay (NCI).

Some test systems named below: SK-MEL-2 melanoma; EKVX NSCLC; SN12C renal; UO-31 renal; TK-10 renal; ACHN renal; CAKI-1 renal; A498 renal; CCRF-CEM leukemia; MOLT-4 leukemia.
Test in all cases: NCI-60 one-dose screen, 48 h (100 = growth as untreated, 0 = no growth, -100 = all killed)
What all share (details): 10 µM unless noted

This is part of a sample that, as a whole, favours compounds with a hit. Of some 83,000 tested, about 20% had one in any assay.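 Assay: single dose, 48 h. Readout: percent growth (0 = no net growth; negative = cell death). Active: <10.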 Values without a mark were called inactive. Calls of active or inactive are those of the source.

With `CC(=O)Cc1nsc(NC(=O)c2ccoc2COc2ccccc2)n1`, the growth in the test on SK-MEL-2 melanoma is 107%; with EKVX NSCLC, 91.1%; with SN12C renal, 90.2%; in the test with UO-31 renal, 77.1%; in the test with TK-10 renal it was 107%; with ACHN renal, 99.7%. Also, the growth was 99.8% with CAKI-1 renal, 97.4% with A498 renal, 93.2% in the test on CCRF-CEM leukemia and 106% with MOLT-4 leukemia.

On to `COc1cc(-c2c(C#N)c(-c3cccs3)nc3c2c(-c2ccccc2)nn3-c2ccccc2)ccc1O`, for which the growth in the test on SK-MEL-2 melanoma was 81%; in the test on EKVX NSCLC it was 79.9%; in the test on SN12C renal, 89.2%; in the test with UO-31 renal, 89.1%; in the test with TK-10 renal, 101%; in the test with ACHN renal it was 86.1%. Besides, the growth in the test with CAKI-1 renal was 66.6%; in the test on A498 renal, 106%; with CCRF-CEM leukemia it was 83.2%; with MOLT-4 leukemia, 59.9%.

Take `O=C1c2cccc3cccc(c23)C(=O)N1CC#Cc1ccc2c3c(cccc13)C(=O)N(CCN1CCNCC1)C2=O`: the growth was 113% in the test with SK-MEL-2 melanoma; 104% in the test with EKVX NSCLC; 97.2% in the test with SN12C renal; 97.7% with UO-31 renal; 141% in the test with TK-10 renal; 74.4% with ACHN renal. Further, the growth in the test with CAKI-1 renal was 82.4%; in the test with A498 renal, 112%; in the test on CCRF-CEM leukemia, 7.71% (active); in the test on MOLT-4 leukemia it was 6.74% (active).

Turning to `O=C1CN(c2ccccc2)C(=O)C1C(=O)Nc1ccc(Cl)c(Cl)c1` (stereo not given), the growth with SK-MEL-2 melanoma is 18.1% [100 µM]; in the test on EKVX NSCLC, 47.4% [100 µM]; in the test with SN12C renal it was 17.6% [100 µM]; in the test with UO-31 renal, 5.84% [100 µM] (active); in the test with TK-10 renal it was 26.4% [100 µM]; in the test with ACHN renal it was 2.16% [100 µM] (active). Moreover, the growth in the test on CAKI-1 renal is -2.42% [100 µM] (active); with A498 renal, 11.3% [100 µM]; in the test with CCRF-CEM leukemia, 35.9% [100 µM]; in the test with MOLT-4 leukemia it was 6.47% [100 µM] (active).

Turning to `Cn1cc(-c2csc(-c3c[nH]c4ccccc34)n2)c2cccnc21`, the growth with SK-MEL-2 melanoma was 38.2%; in the test on EKVX NSCLC, 42.5%; in the test on SN12C renal, 46.5%; in the test on UO-31 renal, 57.2%; in the test with TK-10 renal, 48%; in the test with ACHN renal, 51.8%. Also, the growth was 15.7% in the test with CAKI-1 renal, 13.5% in the test on A498 renal, 20.4% with CCRF-CEM leukemia and 44.4% with MOLT-4 leukemia.

With `COc1ccc(C2CC(=O)c3c(nc4ccc(Cl)cc4c3N)C2)cc1` (stereo not given), the growth in the test on SK-MEL-2 melanoma was 118%; in the test on EKVX NSCLC, 97.6%; in the test on SN12C renal, 101%; in the test on UO-31 renal, 92.2%; with TK-10 renal, 80.6%; in the test on ACHN renal, 105%. Also, the growth in the test on CAKI-1 renal is 88.5%; with A498 renal, 100%; in the test with CCRF-CEM leukemia, 91.6%; in the test with MOLT-4 leukemia, 95.1%.

In the case of `c1ccc(-c2nc(Nc3ccc(-c4nc5ccccc5[nH]4)cc3)nc(N3CCOCC3)n2)cc1`, the growth with SK-MEL-2 melanoma was -52.7% (active); in the test on EKVX NSCLC, -66.9% (active); with SN12C renal it was -62.8% (active); with UO-31 renal, -60.6% (active); with TK-10 renal, -58.1% (active); with ACHN renal it was -58.9% (active). Further, the growth in the test on CAKI-1 renal was -89.4% (active); in the test with A498 renal, -83.4% (active); in the test with CCRF-CEM leukemia it was -15.7% (active); in the test with MOLT-4 leukemia it was -37.8% (active).

On to `COc1ccc(/C=C(\C#N)c2cc3ccccc3n2C(C)=O)cc1`, for which the growth in the test on SK-MEL-2 melanoma is 83.3%; in the test on EKVX NSCLC it was 78%; in the test on SN12C renal, 91%; in the test on UO-31 renal it was 88.1%; with TK-10 renal, 126%; with ACHN renal, 102%. Besides, the growth in the test with CAKI-1 renal was 69.1%; with A498 renal, 78.3%; with CCRF-CEM leukemia, 75.6%; in the test with MOLT-4 leukemia it was 70%.

Regarding `O=P(O)(c1ccccc1)c1ccccc1I`, the growth was 96% with SK-MEL-2 melanoma; 94.7% in the test with EKVX NSCLC; 99.3% with SN12C renal; 83.4% in the test on UO-31 renal; 102% in the test with TK-10 renal; 106% with ACHN renal. The growth in the test with CAKI-1 renal is 90.1%; with A498 renal, 92.6%; in the test on CCRF-CEM leukemia, 94.6%; in the test with MOLT-4 leukemia, 97.7%.

Turning to `CC[C@]12C=CCN3CC[C@@]4(c5cc([C@H]6CCC(=O)N6)c(OC)cc5N(C)[C@H]4[C@@](O)(C(=O)OC)[C@@H]1OC(C)=O)[C@@H]32`, the growth with SK-MEL-2 melanoma was 98.4% [2.5 µM]; with EKVX NSCLC, 111% [2.5 µM]; in the test with SN12C renal it was 96.9% [2.5 µM]; in the test with UO-31 renal it was 86.3% [2.5 µM]; in the test on TK-10 renal, 106% [2.5 µM]; with ACHN renal, 90% [2.5 µM]. The growth is 94.4% [2.5 µM] with CAKI-1 renal, 116% [2.5 µM] in the test with A498 renal, 99.6% [2.5 µM] with CCRF-CEM leukemia and 102% [2.5 µM] in the test on MOLT-4 leukemia.

Consider `O=S(=O)(NCCNc1cc(-c2cn(-c3ccccc3)nc2-c2cccc(O)c2)ccn1)c1ccc(F)cc1`, for which the growth with SK-MEL-2 melanoma was 22.2%; in the test on EKVX NSCLC it was 56.1%; in the test on SN12C renal, 44.2%; with UO-31 renal, 20.1%; in the test with TK-10 renal it was 46.2%; with ACHN renal, 27.3%. Further, the growth in the test with CAKI-1 renal was 37.1%; in the test on A498 renal, 36.2%; in the test on CCRF-CEM leukemia it was 5.95% (active); in the test on MOLT-4 leukemia, 4.37% (active).

As for `COc1cc2c3c(c4c5ccccc5[nH]c4c2c(OC)c1OC)C(=O)N(O)C3=O`, the growth in the test with SK-MEL-2 melanoma was 85.6%; in the test with EKVX NSCLC, 97.1%; in the test with SN12C renal, 46.6%; with UO-31 renal it was 10%; with TK-10 renal it was 80.1%; with ACHN renal it was 20.6%. The growth with CAKI-1 renal is 36%; in the test with A498 renal, -16.8% (active); in the test with CCRF-CEM leukemia it was 18%; with MOLT-4 leukemia, 1.38% (active).

For `COc1cccc(-c2nn(-c3ccccc3)cc2-c2ccnc(NCCNS(=O)(=O)c3ccc(C(F)(F)F)cc3)c2)c1`, the growth is -11.3% (active) in the test with SK-MEL-2 melanoma; 29.4% in the test on EKVX NSCLC; -36.1% (active) with SN12C renal; 11.7% in the test with UO-31 renal; 27.3% in the test with TK-10 renal; 8.66% (active) with ACHN renal. In addition, the growth in the test with CAKI-1 renal is 16.8%; in the test with A498 renal it was 4.35% (active); with CCRF-CEM leukemia it was 8.23% (active); in the test with MOLT-4 leukemia it was -16.7% (active).

`COc1ccc(/C=C(\C#N)c2cc3ccccc3n2S(C)(=O)=O)cc1`: the growth in the test with SK-MEL-2 melanoma was 101%; with EKVX NSCLC it was 85.9%; in the test on SN12C renal, 90.8%; with UO-31 renal it was 56.2%; in the test with TK-10 renal, 125%; in the test on ACHN renal, 91.2%. In addition, the growth in the test on CAKI-1 renal was 53.2%; in the test with A498 renal, 99.2%; in the test with CCRF-CEM leukemia, 86%; in the test on MOLT-4 leukemia, 89.8%.

Regarding `CN(C)CCCC1(c2ccc(F)cc2)OCc2cc(-c3ccc(C(F)(F)F)nc3)ccc21` (stereo not given), the growth in the test with SK-MEL-2 melanoma is 94.2%; with EKVX NSCLC, 76.1%; in the test on SN12C renal, 75.1%; with UO-31 renal, 55.5%; with TK-10 renal, 82.4%; with ACHN renal it was 83.1%. The growth in the test on CAKI-1 renal was 55.4%; in the test with A498 renal, 89.8%; in the test with CCRF-CEM leukemia, 69.1%; in the test on MOLT-4 leukemia it was 53.6%.

Take `Oc1cccc2ccc(N/N=C/c3cc(CN4CCCCC4)c(O)c4ncccc34)nc12`: the growth in the test with SK-MEL-2 melanoma is -4.78% (active); with EKVX NSCLC, 20%; in the test with SN12C renal, 17.6%; with UO-31 renal, -19% (active); with TK-10 renal, 32.5%; in the test with ACHN renal it was -28.9% (active). The growth was 6.88% (active) with CAKI-1 renal, 38.9% in the test on A498 renal, 10.7% in the test on CCRF-CEM leukemia and 7.17% (active) with MOLT-4 leukemia.

As for `Cn1cc(-c2nc(-c3cn(C)c4ncccc34)cs2)c2cc(F)ccc21`, the growth in the test on SK-MEL-2 melanoma was 31.1%; in the test with EKVX NSCLC, 55.3%; with SN12C renal, 46%; in the test with UO-31 renal, 51.1%; with TK-10 renal, 46.3%; in the test on ACHN renal, 47.4%. In addition, the growth in the test with CAKI-1 renal is 20.8%; in the test on A498 renal, 44.8%; in the test with CCRF-CEM leukemia, 40%; in the test with MOLT-4 leukemia, 35.6%.

Regarding `N#CC1=C(N)Oc2ccc3ccccc3c2C1c1ccccc1` (stereo not given), the growth in the test with SK-MEL-2 melanoma was 49.7%; with EKVX NSCLC, 39%; in the test with SN12C renal, 42.2%; in the test on UO-31 renal it was 44.9%; with TK-10 renal, 121%; with ACHN renal it was 37.3%. Besides, the growth in the test on CAKI-1 renal was 23.3%; in the test with A498 renal it was 21.5%; in the test with CCRF-CEM leukemia it was 20.7%; in the test with MOLT-4 leukemia, 32.6%.

`O=C(O)c1cccc2c1-c1ccc(Cl)cc1C2`: the growth with SK-MEL-2 melanoma is 102%; in the test on EKVX NSCLC it was 110%; in the test on SN12C renal it was 105%; in the test with UO-31 renal, 89.7%; with TK-10 renal, 103%; in the test on ACHN renal, 107%. In addition, the growth in the test with CAKI-1 renal is 86.5%; with A498 renal it was 96.8%; in the test on CCRF-CEM leukemia it was 99.5%; in the test on MOLT-4 leukemia it was 89.9%.

Turning to `COc1cc(/C=C/c2cc(/C=C/c3ccc(O)c(OC)c3)n(-c3ccccc3)c(=O)n2)ccc1O`, the growth with SK-MEL-2 melanoma is 79.5%; with EKVX NSCLC, 71.4%; with SN12C renal, 71.4%; in the test on UO-31 renal, 58.6%; in the test with TK-10 renal it was 113%; in the test with ACHN renal, 81.1%. For the same compound, the growth with CAKI-1 renal was 83.7%; in the test on A498 renal it was 108%; in the test with CCRF-CEM leukemia it was 28.5%; in the test on MOLT-4 leukemia, 31.5%.

As for `CC(=O)O[C@H]1CC[C@]2(C)[C@H]3C(=O)C=C4[C@@H]5C[C@](C)(C(=O)N6CCCNCC6)CC[C@]5(C)CC[C@@]4(C)[C@]3(C)CC[C@H]2C1(C)C`, the growth in the test on SK-MEL-2 melanoma is 96.2%; with EKVX NSCLC, 54.8%; with SN12C renal, -82.1% (active); in the test on UO-31 renal it was -85.5% (active); in the test with TK-10 renal it was -14.3% (active); in the test on ACHN renal, -100% (active). The growth in the test with CAKI-1 renal was -99.3% (active); with A498 renal, 74.1%; with CCRF-CEM leukemia it was -31.5% (active); in the test on MOLT-4 leukemia it was -23.6% (active).

Turning to `CCSc1ncnc2c1ncn2C1OC(CO)C(O)C1O` (stereo not given), the growth is 63.4% with SK-MEL-2 melanoma; 51.8% in the test with EKVX NSCLC; 34.4% in the test on SN12C renal; 24.5% in the test on UO-31 renal; 37.6% in the test with TK-10 renal; 32.6% in the test on ACHN renal. For the same compound, the growth in the test on CAKI-1 renal was 32.2%; in the test on A498 renal, 60.9%; in the test on CCRF-CEM leukemia, 23.4%; with MOLT-4 leukemia it was 21.4%.
